Screens: PubChem, National Center for Advancing Translational Sciences (NCATS)
SW480 rerep = A quantitative high throughput screen for small molecules that induce DNA re-replication in SW480 colon adenocarcinoma cells | Potency, µM (series often up to 46.1 µM), usual class: activators | SW480 DNA re-replication, Hoechst DNA content imaging, 48 h | AID 624297, 2012 | 1.8% of 340,000 active; note: nearly all actives have a fitted effect of over 55% in size
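SW480 cells exposed to compounds for 48 hr at 37 C, 5% CO2, then Hoechst-stained 40 min. Nuclear DNA content imaged by fluorescence scanning (405 nm excitation, 500-530 nm emission); re-replication scored as increased high-intensity nuclei.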
MCF10A rereplic = A quantitative high throughput screen for small molecules that induce DNA re-replication in MCF 10a normal breast cells; Potency, µM (titrated, usually from 46.1 µM), most hits filed as activators; 2.9% of 350,000 active; MCF 10A DNA re-replication, Hoechst nuclear intensity, 48 h; AID 624296, 2012; note: nearly all actives have a fitted effect of over 50% in size
KB-V1 MDR tox = qHTS assay for MDR1-selective chemotherapeutics: Primary screen using the drug-selected MDR subline cells KB-V1 | KB-V1 MDR cells viability, CellTiter-Glo, 72 h | 3.4% of 400,000 active | Potency, µM (top dose mostly 46.1 µM), usual class: cytotoxic; note: nearly all actives have a fitted effect of over 60% in size
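Cytotoxicity toward P-gp-expressing KB-V1 cells was determined as loss of CellTiter-Glo luminescence after 72 h at 37 degrees C. Compounds were tested in quantitative HTS format across a concentration range, with curves fitted to normalized data.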
KB-3-1 cytotox = qHTS assay for MDR1-selective chemotherapeutics: Primary screen using the parental adenocarcinoma cell KB-3-1; KB-3-1 viability, CellTiter-Glo ATP luminescence, 72 h; Potency, µM (highest dose often 46.1 µM), actives largely listed as cytotoxic; 1.4% of 400,000 active; AID 1347075, 2019; note: nearly all actives have a fitted effect of over 60% in size
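Cells are dispensed, compounds pinned in, plates held at 37 °C for 72 h, then CellTiter-Glo is added and luminescence read after 10 minutes. Cell line: parental KB-3-1 in phenol-red-free DMEM, 10% FBS.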
ELG1 DNA repair = qHTS screen for small molecules that inhibit ELG1-dependent DNA repair in human embryonic kidney (HEK293T) cells expressing luciferase-tagged ELG1 | HEK293T ELG1-luciferase reporter, luminescence, 16 h; DNA damage induced by 5-fluorouridine | Potency, µM (doses to about 46.1 µM), most hits filed as inhibitors | 2.3% of 330,000 active; note: nearly all actives have a fitted effect of over 55% in size
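Quantitative HTS, concentration-response format. 2,000 cells/well co-treated with 5-fluorouridine and compound, 16 hr in 5% CO2 at 37 °C; ONE-Glo luminescence read after 30 min.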
Large screens that a line does not name were inactive. In the library only some 8.1% were active in any assay of this set; here they are far more common. Calls come from the whole dose curve; as a rule, active = well fitted curve in the direction sought with a large enough effect; inconclusive = small, poorly fitted or top-dose-only effect, or another doubt; inactive = no such curve, though single readings can be large; an effect the other way counts as inactive or inconclusive.

O=C(Nc1ccc(F)cc1)c1oc2ccccc2c1NC(=O)C1CCCC1	KB-V1 MDR tox 13µM
COCC(=O)OCC(=O)c1cc(C)n(-c2ccc(Br)cc2)c1C	none
CN(C)C(=O)C1Cc2ccccc2CN1S(=O)(=O)c1ccc(F)cc1 (configuration not stated)	none
O=C(NCc1ccco1)c1ccccc1O	none
CCCN1CCc2c(sc(NC(=O)c3ccc(S(=O)(=O)N(C)c4ccccc4)cc3)c2C(=O)NC)C1	SW480 rerep inconclusive, MCF10A rereplic inconclusive, KB-V1 MDR tox inconclusive, ELG1 DNA repair 23µM
CC(=O)N1c2ccc(S(=O)(=O)N3CCN(c4cc(Cl)ccc4C)CC3)cc2CC1C (configuration not stated)	none (no result: SW480 rerep, MCF10A rereplic, ELG1 DNA repair)
Cc1ccc(-n2nc(C)c3c(C)c(CCC(=O)Nc4ccc(CN5CCCC5)cc4)c(C)nc32)cc1	SW480 rerep inconclusive, MCF10A rereplic 25.9µM
Cc1cccc(CS(=O)(=O)c2nnc([C@H](Cc3ccccc3)NC(=O)OC(C)(C)C)o2)c1	SW480 rerep inconclusive, MCF10A rereplic 3.26µM, KB-V1 MDR tox inconclusive, KB-3-1 cytotox inconclusive
CCSc1nc2ccccc2c(=O)n1Cc1ccc(F)cc1	KB-V1 MDR tox inconclusive
COc1ccc(Cl)cc1C(=O)NCc1ccco1	ELG1 DNA repair inconclusive
O=C(Nc1ccc(F)c(Cl)c1)c1cc(C2CCCCN2C(=O)c2cccs2)on1 (configuration not stated)	KB-3-1 cytotox 23.1µM (no result: SW480 rerep, MCF10A rereplic, ELG1 DNA repair)
COCCCNC(=O)c1cccc(C(=O)NCCCOC)c1	none
O=C(C1CCN(S(=O)(=O)c2cccc3nsnc23)CC1)N1CC=C(c2ccccc2)CC1	MCF10A rereplic inconclusive, ELG1 DNA repair 18.4µM
Cc1ccc(-c2csc(NC(=O)c3ccc([N+](=O)[O-])o3)n2)cc1	SW480 rerep 6.5µM, MCF10A rereplic 4.1µM, KB-3-1 cytotox inconclusive
Cc1cc(C(=O)N/N=C2\CC(=O)CC(C)(C)C2)c(C)n1-c1ccc(F)cc1	KB-V1 MDR tox inconclusive
C/C(=N/Nc1cc(-c2ccccc2)nc(-c2ccccc2)n1)c1ccc(O)cc1	MCF10A rereplic 18.4µM, KB-V1 MDR tox 18.4µM, KB-3-1 cytotox inconclusive
N#C/C(=N\Nc1c(Cl)cccc1Cl)C(=O)NN	KB-V1 MDR tox 8.2µM, KB-3-1 cytotox 14.6µM, ELG1 DNA repair inconclusive
Cc1ccccc1C(=O)N1CCN(c2ccccn2)CC1	none
COC(=O)c1cc(C)[nH]c2c(C)cc3nc4ccccc4c3c12	SW480 rerep inconclusive, MCF10A rereplic 21µM, KB-V1 MDR tox inconclusive, ELG1 DNA repair 18µM
O=C1C=C(c2ccc(CO)cc2)C[C@@H](c2ccc3c(c2)OCO3)C1	MCF10A rereplic 0.581µM, ELG1 DNA repair inconclusive
COc1cc(CN2CCCC(C(=O)c3ccc4c5c(cccc35)CC4)C2)cc(OC)c1O (configuration not stated)	SW480 rerep inconclusive, MCF10A rereplic 20.6µM, KB-3-1 cytotox inconclusive
COc1ccc(/C=N/NC(=O)C[n+]2ccccc2)c(OC)c1OC	none
CCc1ccccc1N(C(=O)CCC(=O)Nc1cc(C)on1)C(C(=O)NC1CCCC1)c1ccco1 (configuration not stated)	KB-V1 MDR tox inconclusive, KB-3-1 cytotox inconclusive, ELG1 DNA repair inconclusive
COc1ccc(NC(=O)CN2CCCC(C)C2)c([N+](=O)[O-])c1 (configuration not stated)	KB-V1 MDR tox inconclusive
CC(C)c1ccc(NC(=O)c2snc3ccc(Cl)cc23)cc1	SW480 rerep inconclusive, MCF10A rereplic inconclusive, KB-V1 MDR tox inconclusive, KB-3-1 cytotox 0.0517µM, ELG1 DNA repair inconclusive
O=C1OC(N2C(=O)CC[C@H]2C(=O)Nc2cccc(F)c2)c2ccccc21 (some centres not stated)	SW480 rerep 4.11µM
O=C(c1cn(Cc2ccccc2)nc1-c1ccccc1)N1CCN(c2ccccn2)CC1	SW480 rerep inconclusive, KB-V1 MDR tox inconclusive, KB-3-1 cytotox 10.3µM, ELG1 DNA repair inconclusive
CCCN1CCc2c(sc(NC(=O)CCS(=O)(=O)c3ccccc3)c2C(=O)OC)C1	SW480 rerep inconclusive, MCF10A rereplic 18µM
CCN(CC)CC(O)COCCC12CC3CC(CC(C3)C1)C2 (configuration not stated)	SW480 rerep inconclusive, MCF10A rereplic inconclusive
COCC(C)n1c(C)cc(C(=O)COC(=O)c2n[nH]c3ccccc23)c1C (configuration not stated)	ELG1 DNA repair inconclusive
CC1(C)C(=O)C=CC(=O)C(C)(C)C(=O)C=CC(=O)C(C)(C)C2=CC=C(O2)C(C)(C)C(=O)C=CC1=O	SW480 rerep inconclusive, MCF10A rereplic 7.3µM, KB-3-1 cytotox inconclusive (no result: ELG1 DNA repair)
O=C(CSc1nnc(-c2cccnc2)o1)N1CCCCC1	none
CCOC(=O)c1ccccc1NC(=O)c1ccccc1N(C)S(C)(=O)=O	KB-V1 MDR tox 18.4µM (no result: ELG1 DNA repair)
Cc1cc(O)c(C(=O)/C=C/c2ccc(Cl)cc2)c(=O)o1	MCF10A rereplic inconclusive, KB-V1 MDR tox inconclusive, KB-3-1 cytotox 16.4µM, ELG1 DNA repair inconclusive
O=C(CSc1ccc2ccccc2n1)NC1CC1	KB-3-1 cytotox inconclusive, ELG1 DNA repair inconclusive
COc1ccc(C(=O)NC(=S)Nc2ccccc2N2CCOCC2)cc1[N+](=O)[O-]	MCF10A rereplic inconclusive, KB-V1 MDR tox inconclusive, KB-3-1 cytotox inconclusive, ELG1 DNA repair 18.4µM
Clc1ccc2nc(-c3cccc(SC4CCCCC4)c3)c(NCc3ccccc3)n2c1	MCF10A rereplic inconclusive, ELG1 DNA repair inconclusive
COC(=O)c1c(C)nc2ccccc2c1C(=O)O	none
CC(C)N1C(=O)/C(=C\c2nc3ccccc3c(=O)n2-c2ccccc2)c2ccccc21	SW480 rerep 2.91µM, MCF10A rereplic inconclusive, KB-V1 MDR tox inconclusive, KB-3-1 cytotox inconclusive, ELG1 DNA repair 13µM
Cc1cc(C)c(C#N)c(SCc2ccccc2)n1	ELG1 DNA repair inconclusive
COC(=O)CS(=O)(=O)c1nnc([C@H](Cc2ccccc2)NC(=O)OC(C)(C)C)o1	SW480 rerep inconclusive, MCF10A rereplic 13µM, KB-V1 MDR tox inconclusive, KB-3-1 cytotox inconclusive, ELG1 DNA repair inconclusive
CCn1cc(CN2CCC(C(=O)Nc3ccc(Oc4ccccc4F)cc3)CC2)c(C)n1	SW480 rerep inconclusive, MCF10A rereplic 20.6µM, KB-V1 MDR tox inconclusive
C=CCN1c2ccccc2Sc2cnccc21	KB-V1 MDR tox inconclusive (no result: SW480 rerep, MCF10A rereplic, ELG1 DNA repair)
O=c1cnn(Cc2ccc(Cl)c(Cl)c2)c2ccccc12	KB-V1 MDR tox inconclusive, KB-3-1 cytotox inconclusive
CN(C)S(=O)(=O)Oc1cccc(C(=O)Nc2ccccc2Cl)c1	ELG1 DNA repair inconclusive
CCc1ccccc1S(=O)(=O)Cc1ccc(C(=O)NC(C)C)o1	none (no result: ELG1 DNA repair)
CC1CC(C)(C)NC(=S)N1CCC(=O)Nc1ccc2c(c1)OCCO2 (configuration not stated)	SW480 rerep inconclusive, MCF10A rereplic inconclusive, KB-V1 MDR tox inconclusive, KB-3-1 cytotox 23µM
